Each structure is given as a SMILES string. Results filed as inconclusive are left out. Where a call stands in place of a potency, no number is given. Some compounds were tested as several samples or in several runs, with calls that do not always agree. Active and inactive are the calls of the source. The call rests on the fitted dose curve; in most records, active means well fitted curve in the direction sought with a large enough effect in the repeat runs; inconclusive means weak or mixed curves; inactive means no such curve, though single readings can be large; an effect the other way counts as inactive or inconclusive.

The nature of the first experiment: A CellTox Green Cytotoxicity Assay to monitor cytotoxicity in HEK293 cells - 24 hour (AID 1224875). Further: nearly all actives have a fitted effect of over 45% in size. Conditions: CellTox Green fluorescence; series mostly up to 76.8 µM; activity change: at the top concentration. An outline of the steps: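 Cytotoxicity was tracked continuously in HEK293 cells by a DNA-binding dye excluded from viable cells. Compounds were transferred in DMSO 5 h after seeding; fluorescence was recorded at intervals up to 40 h.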
Turning to `CC(C)C(=O)Nc1ccc([N+](=O)[O-])c(C(F)(F)F)c1`, the Potency result is “inactive”.

As to `CN(N=O)C(=O)N[C@@H]1[C@@H](O)[C@H](O)[C@@H](CO)O[C@@H]1O`, the Potency entry was “inactive”.

With `NS(=O)(=O)O`, the Potency result is “inactive”.

For `C=CCc1ccc(O)c(OC)c1`, the Potency entry was “inactive”.

Take `C/C=C/C=C/C(=O)O`: the Potency entry is “inactive”.

For the molecule `Cc1ncc([N+](=O)[O-])n1C`, the Potency entry is “inactive”.

As for `CN(C)CCOC(C)(c1ccccc1)c1ccccn1` (configuration not stated), the Potency result is “inactive”.

Turning to `COc1ccc2c(c1)c(CC(=O)O)c(C)n2C(=O)c1ccc(Cl)cc1`, the Potency result is “inactive”.

On to `CN(C)C(=O)Nc1ccc(Cl)c(Cl)c1`, for which the Potency entry was “inactive”.

In the case of `O=c1[nH]cc(F)c(=O)[nH]1`, the Potency entry is “inactive”.

Turning to `O=C(O)CC(O)C(=O)O` (configuration not stated), the Potency entry was “inactive”.

In the case of `CC(=O)Nc1c(I)c(NC(C)=O)c(I)c(C(=O)O)c1I`, the Potency result was “inactive”.

For `Cc1c(C(=O)O)c(O)cc2c1C(=O)c1c(O)c([C@@H]3O[C@H](CO)[C@@H](O)[C@H](O)[C@H]3O)c(O)c(O)c1C2=O`, the Potency result is “inactive”.

For the molecule `CCCCC1(COC(=O)CCC(=O)O)C(=O)N(c2ccccc2)N(c2ccccc2)C1=O`, the Potency result was “inactive”.

As to `Cc1ncc([N+](=O)[O-])n1CCO`, the Potency entry was “inactive”.

Take `CCCCOC(=O)c1ccc(O)cc1`: the Potency result was “inactive”.

On to `O=S1(=O)OC(c2ccc(O)cc2)(c2ccc(O)cc2)c2ccccc21`, for which the Potency entry is “inactive”.

Consider `NC(=O)c1cccnc1`, for which the Potency result is “inactive”.

As for `CC(=O)C(=O)O`, the Potency entry was “inactive”.

Turning to `O=C1NS(=O)(=O)c2ccccc21`, the Potency result is “inactive”.

In the case of `F[B-](F)(F)F`, the Potency entry was “inactive”.

Turning to `CC(C)c1c(C(=O)Nc2ccccc2)c(-c2ccccc2)c(-c2ccc(F)cc2)n1CC[C@@H](O)C[C@@H](O)CC(=O)O`, the Potency entry was “inactive”.

As for `Cc1cc(C)nc(NS(=O)(=O)c2ccc(N)cc2)n1`, the Potency result is “inactive”.

Turning to `CN(C)CCOC(c1ccccc1)c1ccccc1`, the Potency entry is “inactive”.

As to `CCCC[P+](CCCC)(CCCC)CCCC`, the Potency result is “inactive”.

For the molecule `C=C(C)C(=O)OCC(C)O` (configuration not stated), the Potency result was “inactive”.

With `Nc1ccc(S(N)(=O)=O)cc1`, the Potency result was “inactive”.

Turning to `CS(=O)(=O)OCCCCOS(C)(=O)=O`, the Potency entry was “inactive”.

For the molecule `CCOC(N)=O`, the Potency entry is “inactive”.

A short description of a further experiment: A CellTox Green Cytotoxicity Assay to monitor cytotoxicity in HepG2 cells - 16 hour (AID 1224876). Further: nearly all actives have a fitted effect of over 45% in size. The settings on record: CellTox Green fluorescence; series mostly up to 76.8 µM; cytotoxicity increase: at the top concentration. A digest of the protocol: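 Real-time, homogeneous cytotoxicity readout: dead-cell DNA staining by CellTox Green in HepG2 monolayers, fluorescence measured at timed intervals up to 40 h of continuous compound exposure.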
As for `CC(C)C(=O)Nc1ccc([N+](=O)[O-])c(C(F)(F)F)c1`, the Potency result is “inactive”.

For `CN(N=O)C(=O)N[C@@H]1[C@@H](O)[C@H](O)[C@@H](CO)O[C@@H]1O`, the Potency entry is “inactive”.

On to `NS(=O)(=O)O`, for which the Potency entry was “inactive”.

On to `C=CCc1ccc(O)c(OC)c1`, for which the Potency entry was “inactive”.

Turning to `C/C=C/C=C/C(=O)O`, the Potency result was “inactive”.

As for `Cc1ncc([N+](=O)[O-])n1C`, the Potency result was “inactive”.

Take `CN(C)CCOC(C)(c1ccccc1)c1ccccn1` (configuration not stated): the Potency result is “inactive”.

Regarding `COc1ccc2c(c1)c(CC(=O)O)c(C)n2C(=O)c1ccc(Cl)cc1`, the Potency result was “inactive”.

As for `CN(C)C(=O)Nc1ccc(Cl)c(Cl)c1`, the Potency entry was “inactive”.

As to `O=c1[nH]cc(F)c(=O)[nH]1`, the Potency entry was “inactive”.

Consider `O=C(O)CC(O)C(=O)O` (configuration not stated), for which the Potency result is “inactive”.

In the case of `CC(=O)Nc1c(I)c(NC(C)=O)c(I)c(C(=O)O)c1I`, the Potency result is “inactive”.

Consider `Cc1c(C(=O)O)c(O)cc2c1C(=O)c1c(O)c([C@@H]3O[C@H](CO)[C@@H](O)[C@H](O)[C@H]3O)c(O)c(O)c1C2=O`, for which the Potency result was “inactive”.

Regarding `CCCCC1(COC(=O)CCC(=O)O)C(=O)N(c2ccccc2)N(c2ccccc2)C1=O`, the Potency entry was “inactive”.

Regarding `Cc1ncc([N+](=O)[O-])n1CCO`, the Potency entry is “inactive”.

As to `CCCCOC(=O)c1ccc(O)cc1`, the “cytotoxicity increase” value was 1.28% [at 35.3 µM] (inactive).

Turning to `O=S1(=O)OC(c2ccc(O)cc2)(c2ccc(O)cc2)c2ccccc21`, the Potency entry is “inactive”.

With `NC(=O)c1cccnc1`, the Potency entry was “inactive”.

For the molecule `CC(=O)C(=O)O`, the Potency entry is “inactive”.

Regarding `O=C1NS(=O)(=O)c2ccccc21`, the Potency entry was “inactive”.

Turning to `F[B-](F)(F)F`, the Potency entry was “inactive”.

On to `CC(C)c1c(C(=O)Nc2ccccc2)c(-c2ccccc2)c(-c2ccc(F)cc2)n1CC[C@@H](O)C[C@@H](O)CC(=O)O`, for which the Potency entry is “inactive”.

As to `Cc1cc(C)nc(NS(=O)(=O)c2ccc(N)cc2)n1`, the Potency result is “inactive”.

For the molecule `CN(C)CCOC(c1ccccc1)c1ccccc1`, the Potency entry was “inactive”.

For the molecule `CCCC[P+](CCCC)(CCCC)CCCC`, the Potency result was “inactive”.

In the case of `C=C(C)C(=O)OCC(C)O` (configuration not stated), the Potency entry is “inactive”.

Turning to `Nc1ccc(S(N)(=O)=O)cc1`, the Potency result was “inactive”.

For `CS(=O)(=O)OCCCCOS(C)(=O)=O`, the Potency entry was “inactive”.

For `CCOC(N)=O`, the Potency result is “inactive”.

Another experiment can be described thus: qHTS RealTime-Glo MT Cell Viability Assay in HepG2 cells - 32 hour (AID 1224877). Further: nearly all actives have a fitted effect of over 55% in size. Further: potency means the concentration at half of the fitted maximal effect. Conditions: RealTime-Glo luminescence; series mostly up to 76.8 µM; activity change, negative = cytotoxic: at the top concentration. A digest of the protocol:
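Real-time, nonlytic viability: 600 HepG2 cells/well mixed with NanoLuc enzyme plus prosubstrate; 5 h settle, compound (DMSO) added by pintool; luminescence monitored over 40 h at 37 C.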
Consider `CC(C)C(=O)Nc1ccc([N+](=O)[O-])c(C(F)(F)F)c1`, for which the Potency entry was “inactive”.

Take `CN(N=O)C(=O)N[C@@H]1[C@@H](O)[C@H](O)[C@@H](CO)O[C@@H]1O`: the Potency entry was “inactive”.

Turning to `NS(=O)(=O)O`, the Potency result is “inactive”.

For the molecule `C=CCc1ccc(O)c(OC)c1`, the Potency entry is “inactive”.

As to `C/C=C/C=C/C(=O)O`, the Potency entry was “inactive”.

Consider `Cc1ncc([N+](=O)[O-])n1C`, for which the Potency result was “inactive”.

In the case of `CN(C)CCOC(C)(c1ccccc1)c1ccccn1` (configuration not stated), the Potency result was “inactive”.

As to `COc1ccc2c(c1)c(CC(=O)O)c(C)n2C(=O)c1ccc(Cl)cc1`, the Potency entry was “inactive”.

Turning to `CN(C)C(=O)Nc1ccc(Cl)c(Cl)c1`, the Potency entry is “inactive”.

As for `O=c1[nH]cc(F)c(=O)[nH]1`, the Potency entry was “inactive”.

In the case of `O=C(O)CC(O)C(=O)O` (configuration not stated), the Potency result is “inactive”.

Turning to `CC(=O)Nc1c(I)c(NC(C)=O)c(I)c(C(=O)O)c1I`, the Potency result is “inactive”.

On to `Cc1c(C(=O)O)c(O)cc2c1C(=O)c1c(O)c([C@@H]3O[C@H](CO)[C@@H](O)[C@H](O)[C@H]3O)c(O)c(O)c1C2=O`, for which the Potency entry was “inactive”.

Take `CCCCC1(COC(=O)CCC(=O)O)C(=O)N(c2ccccc2)N(c2ccccc2)C1=O`: the Potency result is “inactive”.

For the molecule `Cc1ncc([N+](=O)[O-])n1CCO`, the Potency result was “inactive”.

Consider `CCCCOC(=O)c1ccc(O)cc1`, for which the Potency entry is “inactive”.

On to `O=S1(=O)OC(c2ccc(O)cc2)(c2ccc(O)cc2)c2ccccc21`, for which the Potency was 49 µM (active) and inactive.

On to `NC(=O)c1cccnc1`, for which the Potency result was “inactive”.

`CC(=O)C(=O)O`: the Potency result was “inactive”.

In the case of `O=C1NS(=O)(=O)c2ccccc21`, the Potency result was “inactive”.

For the molecule `F[B-](F)(F)F`, the Potency result is “inactive”.

In the case of `CC(C)c1c(C(=O)Nc2ccccc2)c(-c2ccccc2)c(-c2ccc(F)cc2)n1CC[C@@H](O)C[C@@H](O)CC(=O)O`, the Potency result was “inactive”.

In the case of `Cc1cc(C)nc(NS(=O)(=O)c2ccc(N)cc2)n1`, the Potency entry was “inactive”.

As to `CN(C)CCOC(c1ccccc1)c1ccccc1`, the Potency result is “inactive”.

With `CCCC[P+](CCCC)(CCCC)CCCC`, the Potency result was “inactive”.

Take `C=C(C)C(=O)OCC(C)O` (configuration not stated): the Potency entry is “inactive”.

With `Nc1ccc(S(N)(=O)=O)cc1`, the Potency result was “inactive”.

For `CS(=O)(=O)OCCCCOS(C)(=O)=O`, the Potency entry is “inactive”.

For `CCOC(N)=O`, the Potency result was “inactive”.

Values taken from PubChem BioAssay (Tox21).
